# TSHR antag: Antagonists of the Thyroid Stimulating Hormone Receptor: HTS campaign. TSHR-expressing cells, TSH-stimulated cAMP HTRF, 2 h; stronger effect = lower value. AID 504810, 2011. Thyrotropin receptor (Homo sapiens), P16473. hit rate 0.2% among 330,000. activity change, negative = inhibition, % at 11.5 µM;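 active means activity change below a set negative limit, meaning inhibition stronger than a set level, cut at about -70% in these data; inconclusive means activity change between two set negative limits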; further: on the % scale 0 is the no-effect control and ±100 the full control effect
#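 Competitive HTRF cAMP read-out (cryptate anti-cAMP antibody, cAMP-d2; 30 min, room temperature) in freshly harvested TSHR cells. Compounds added before TSH at EC80 (4nM final), followed by 2 hours' incubation at 37 deg C.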
# VDR inh: Inhibitors of the vitamin D receptor (VDR): qHTS; hit rate 0.93% among 400,000; Vitamin D3 receptor (Homo sapiens), P11473; Potency, µM, inactives show max response, negative = inhibition, most hits filed as inhibitors; VDR-SRC2-3 peptide fluorescence polarization, 2 h; further: potency means the concentration at half of the fitted maximal effect; on the % scale 0 is the no-effect control and ±100 the full control effect
#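 Reagent solutions, kept cold and dark, are dispensed first; compounds are then pinned in at 23 nl, plates briefly spun, and incubated 2 h at ambient temperature. Inhibition of VDR–SRC2-3 peptide binding is read by fluorescence polarization.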
# Vif-A3F inh: qHTS for Inhibitors of Vif-A3F Interactions: qHTS. hit rate 0.2% among 390,000. Potency, µM (highest dose often 46.1 µM), without a hit: at the top dose activity, negative = active. AID 602313, 2012. HeLa A3F-eYFP + Vif (tagged APOBEC3F with the HIV-1 protein that degrades it), YFP fluorescence increase; further: potency means the concentration at half of the fitted maximal effect; % of control where 0% means no effect; nearly all actives have a fitted effect of over 65% in size
#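 Fluorescence increase (Ex 488/Em 500-530) after overnight compound treatment at 37 deg C flags inhibition of Vif-driven A3F-eYFP loss in stable HeLa A3F-eYFP/Vif cells seeded overnight beforehand.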
# PLK1 PBD inh: qHTS for Inhibitors of PLK1-PDB (polo-like kinase 1 - polo-box domain): Primary Screen; Serine/threonine-protein kinase PLK1 (Homo sapiens), P53350; Potency, µM, inactives show max response, negative = inhibition, actives largely listed as inhibitors; hit rate 2.8% among 360,000; Plk1 PBD binding of FITC phosphopeptide, fluorescence polarization; further: potency means the concentration at half of the fitted maximal effect; series mostly up to about 57 µM; on the % scale 0 is the no-effect control and ±100 the full control effect; nearly all actives have a fitted effect of over 65% in size
# Vif-A3G inh: qHTS for Inhibitors of Vif-A3G Interactions: qHTS; Potency, µM (titrated, usually from 46.1 µM), inactives show at the top dose activity, negative = active, most hits filed as inhibitors; HeLa A3G-eYFP + Vif (tagged APOBEC3G with the HIV-1 protein that degrades it), YFP fluorescence, overnight; hit rate 0.076% among 410,000; further: potency means the concentration at half of the fitted maximal effect; on the % scale 0 is the no-effect control and ±100 the full control effect; nearly all actives have a fitted effect of over 60% in size
# Target sequence (Q9HC16 whole entry, looked up): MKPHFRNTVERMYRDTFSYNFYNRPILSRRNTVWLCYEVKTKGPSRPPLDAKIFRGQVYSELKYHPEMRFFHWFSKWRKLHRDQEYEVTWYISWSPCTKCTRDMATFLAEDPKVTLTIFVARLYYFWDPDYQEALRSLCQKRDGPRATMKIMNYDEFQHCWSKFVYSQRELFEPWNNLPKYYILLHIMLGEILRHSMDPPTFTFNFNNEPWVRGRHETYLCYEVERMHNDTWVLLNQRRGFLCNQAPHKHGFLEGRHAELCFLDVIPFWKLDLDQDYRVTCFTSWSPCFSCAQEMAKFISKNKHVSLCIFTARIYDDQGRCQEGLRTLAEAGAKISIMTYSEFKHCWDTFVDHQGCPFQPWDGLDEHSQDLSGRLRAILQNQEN
#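 Read-out is eYFP fluorescence (Ex 488/Em 500-530) from Vif-expressing HeLa A3G-eYFP cells; more signal means A3G escaped Vif-mediated degradation. Cells plated overnight, compound pinned in, incubated overnight at 37 deg C.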
# * hit, by the source's call; i = inactive; ? = inconclusive; . = no result shown; ! = not confirmed by another sample. The list is not random: actives were taken first. Their share in the collection is about 3.1%. Unless noted, the call rests on the fitted dose curve; in most records, active means well fitted curve in the direction sought with a large enough effect; inconclusive means small, poorly fitted or top-dose-only effect, or another doubt; inactive means no such curve, though single readings can be large; an effect the other way counts as inactive or inconclusive.
SMILES,TSHR antag,VDR inh,Vif-A3F inh,PLK1 PBD inh,Vif-A3G inh
OCCNc1cnc2ccccc2n1,-6,?,5%,12µM*,-2%
COc1ccc(-n2c(SCC(=O)Nc3nccs3)nnc2-c2ccccc2)cc1,2,-11%,-7%,27µM*,-21%
CC(=O)NCCNc1ncncc1-c1ccccc1CN(C)C,.,0%,.,.,.
COC(=O)c1sc(-c2ccccc2)cc1NC(=O)c1ccc(OC)cc1,-1,-4%,1%,-7%,0%
Cc1c(C)n(CCC#N)c2ccccc12,-6,9%,6%,-6%,3%
COC(=O)NC(C(=O)OC)(C(=O)OC)c1ccccc1,.,1%,.,.,.
N#Cc1ncc(Cc2ccccc2)nc1C#N,-1,79µM*,?,-7%,?
Cc1cc(N(C)C)c(C)cc1/C=C/c1ccnc2ccccc12,.,.,.,.,14µM*
CC(CCC(C)C(C)(C)C)[C@@H]1CC[C@H]2C3C[C@H](OS(O)(=S)=S)[C@H]4C[C@H](OS(O)(=S)=S)[C@@H](OS(O)(=S)=S)C[C@]4(C)[C@H]3CC[C@]12C (some centres not stated) (tested in a mixture with another compound),-83*,22µM*,3%,4.7µM*,8%
CCOC(=O)/C=C1\CC(C(=O)OCC)Oc2c(OC)cccc21 (configuration not stated),-6,79µM*,?,?,0%
CCCCNC(=O)CSc1cc(=O)n(C)c2ccccc12,-11,-2%,-11%,27µM*,1%
CC(C)OC(=O)c1cc(C(=O)c2cc(F)ccc2O)coc1=N,47,-1%,11µM*,-3%,?
Cn1c(COc2nnc(-c3ccc(Cl)cc3)c3ccccc23)nc2ccccc21,26,-2%,-2%,-2%,2%
CCN(CC)c1ccccc1/C=C/[n+]1ccc(CCCCI)c2ccccc21,.,.,.,.,-6%
C=CCC(C)(O)c1cccc(Br)c1 (configuration not stated),.,5%,.,.,.
NC(=O)c1ccc[n+]([C@@H]2OC(COP(=O)([O-])OP(=O)(O)OCC3OC(n4cnc5c(N)ncnc54)C(OP(=O)(O)O)C3O)C(O)C2O)c1 (some centres not stated),.,-1%,.,.,.
CCOC(=O)c1cnc(-n2nc(C)cc2C)nc1NNc1nc(-c2ccccc2)cc(-c2ccccc2)n1,1,-14%,7.1µM*,-19%,1%
O=C(O)c1cccc(Nc2ccc([N+](=O)[O-])c3nonc23)c1,-9,10%,4%,9%,-9%
CC(=O)C1=C(C)N=c2s/c(=C/c3ccc4c(c3)OCO4)c(=O)n2C1c1ccc(N(C)C)cc1 (configuration not stated),.,32µM*,-16%,27µM*,-15%
COc1ccc(NC(=O)CCS(=O)(=O)c2nc(-c3ccc4c(c3)OCO4)cc(C(F)(F)F)n2)cc1,.,?,4%,.,?
Cc1ccc(OCCOCCOc2cccc3cccnc23)c(Br)c1,12,i,3%,27µM*,0%
S=P(N1CC1)(N1CC1)N1CC1,26,89µM*!,7%,?,-1%
CC1C=CCC2C(=O)N(c3cccc(C(=O)NCCc4ccccc4)c3)C(=O)C12 (configuration not stated),-13,20%,0%,-20%,-1%
CCOc1ccccc1CN1CCC(N2CCOCC2)CC1,-3,-23%,10%,38µM*,3%
Cc1ccc2oc(=O)n(CC(=O)O)c2c1,4,-26%,-7%,27µM*,0%
SMILES,TSHR antag,VDR inh,Vif-A3F inh,PLK1 PBD inh,Vif-A3G inh
NC(CSS(=O)(=O)O)=NCCC12CC3CC(CC(O)(C3)C1)C2,0,40µM*,0%,12µM*,0%
Cc1ccc(NC(=O)CCc2c(C)nc3nc(C)nn3c2C)c(Cl)c1,.,-11%,2%,.,-1%
COc1ccc(Cl)cc1NC(=S)N(CCCN1CCOCC1)Cc1cn(C)c2ccccc12,0,?,-5%,6µM*,-1%
O=S(=O)(c1ccc(=S)[nH]c1)N1CCOCC1,7,-21%,-4%,7.5µM*,1%
CN1CCN(NC(=O)c2cc(-c3cccc(Cl)c3)nc3ccccc23)CC1,7,8%,-8%,1%,0%
CCCN1CCC(=O)N(C(CSc2ccc(C)cc2)CC(C)C)CC1 (configuration not stated),.,-19%,.,.,6%
CC[C@@]1(c2cccc(C)c2)C(=O)N(C(=O)OC)N1C(=O)OC,12,?,3%,9.5µM*,0%
Cc1ccc(-c2cc(-c3ccco3)c3c(N)c(C(=O)NN)oc3n2)cc1,6,-12%,11µM*,2%,?
NC(=S)NS(=O)(=O)c1ccc(N)cc1,.,-14%,.,.,.
c1ccc(CCn2cnc3ccccc32)cc1,-5,3%,0%,1%,-3%
CCOC(=O)/C(C#N)=C1/C=CN(Cc2ccccc2)C=N1,-1,-13%,-3%,-4%,1%
Cc1ccc2c(c1)C(=O)C(=O)N2Cc1ccccc1,-7,79µM*,-7%,-18%,1%
CC(=O)N1CCN(c2ccc(NC(=O)c3ccc(OCc4ccccc4)cc3)cc2)CC1,-1,28µM*,0%,15µM*,2%
Cc1cccc(Cn2c(SCc3ccc(C(=O)NCc4ccccc4)cc3)nc3cccnc32)c1,.,19%,1%,.,-8%
COc1ccc(NC(=O)CSc2nnc3c(n2)[nH]c2ccc(S(=O)(=O)N(C)C)cc23)c(OC)c1,.,6%,.,.,.
Cc1nnc(SCC(=O)Nc2ccc(C(N)=O)cc2)n1-c1ccccc1,6,6%,3%,-7%,4%
Cn1sc(NC(=O)c2cccc(Cl)c2)nc1=O,-11,16%,-9%,0%,2%
COc1cc2[nH]c(=O)n(CCCC(=O)NCc3ccccc3Cl)c(=O)c2cc1OC,.,45%,-2%,.,1%
CC(C)CN(C(=O)COC(=O)CSc1ccc([N+](=O)[O-])cc1)C1CCS(=O)(=O)C1 (configuration not stated),-10,?,2%,19µM*,-5%
